# Laboratory results as given in PubChem BioAssay.
# “And” between values parts separate entries of the source, which are not always exact repeats. Equal entries are not always repeated. The source made the active and inactive calls. The rule behind the calls is not given here.
# Assay: inhibition of 3D7 malaria parasite growth – strain 3D7 (AID 2306);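 note: 0% = DMSO wells and 100% = chloroquine plus artemisinin control wells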
# Conditions: P. falciparum 3D7 erythrocytic growth, LDH absorbance, 72 h; at 2 µM; active compounds read high
smiles,measurement,value
CCc1nc(N)nc(N)c1-c1ccc(Cl)cc1,growth inhibition,94% (active) and 93% (active)
